# From ChEMBL document CHEMBL1157539, “Thousands of chemical starting points for antimalarial lead identification” (Nature, 2010)
# Tested on: HepG2
# Assay: GSK_TCMDC: Percent inhibition of human HepG2 cell line. Test compounds present at 10uM.
# Type: functional
row,SMILES,Inhibition
1,Cc1cc(Nc2cccc(C(F)(F)F)c2)nc(NCc2ccccc2)n1,17%
2,O=C(Nc1ccc(Cl)cc1)N[C@H]1CCN(Cc2ccc(OCCCN3CCCCC3)cc2)C1,29%
3,CC(C)C(C(=O)n1cc2c(ccc3nc(N)nc(N)c32)n1)C(C)C,58%
4,CN1CCc2cc(O)c(NS(=O)(=O)c3ccc(-c4ccc(Cl)cc4)cc3)cc2CC1.Cl,7%
5,Nc1ccc(-c2cnc3[nH]cc(-c4ccc(C(=O)O)cc4)c3c2)cn1.O=C(O)C(F)(F)F,48%
6,CCN(CC)CCN(Cc1ccc(-c2ccc(C(F)(F)F)cc2)cc1)C(=O)Cn1c(CCc2ccc(F)c(F)c2)nc(=O)c2ccccc21.O=C(O)C(O)C(O)C(=O)O,31%
7,CCCC(C)c1ccc(N2C(N)=NC(N)=NC2(C)C)cc1.Cl (stereo not given),51%
8,Cc1[nH]c(C)c(-c2ccc(-c3ccccc3)nc2)c(=O)c1Br,0%
9,O=C(O)C(F)(F)F.O=S(=O)(NCCN1CCCC1)c1ccc(-c2ccc(CNC3Cc4ccccc4C3)cc2)cc1F,33%
10,COc1ccc2nc(-c3cc(-c4ccc(NC(=O)C(C)C)cc4)cnc3N)[nH]c2c1,43%
11,CC(C)(C)NCCN(Cc1ccc(-c2ccc(C(F)(F)F)cc2)cc1)C(=O)Cn1c(CCc2cccc(F)c2F)nc(=O)c2c1CCC2.O=C(O)C(O)C(O)C(=O)O,6%
12,COc1cc(Nc2nccc(N3CCC(NC(=O)Nc4ccc5c(c4)OCO5)C3)n2)cc(OC)c1OC (stereo not given),9%
13,C=CC[C@H](C[C@H](O)[C@H](Cc1ccccc1)NC(=O)c1nn(-c2ccccc2)nc1C)C(=O)NC1CCCCC1,6%
14,COc1cc2nccc(Nc3ccc4c(cnn4Cc4ccccc4F)c3)c2cc1OC.Cl,55%
15,CN1CCCC1CCCOC(=O)c1ccc(N)cc1 (stereo not given),8%
16,CCc1ccc(N2C(N)=NC(N)=NC2(C)C)cc1.Cl,51%
17,COc1ccc(-c2cc(C(F)(F)F)n3ncc(C(=O)Nc4cc(C)ccc4O)c3n2)cc1OC,2%
18,O=C(Nc1ccccc1)Nc1cccc(-c2cc(CNCCc3ccccc3)sc2-c2ccncc2)c1,14%
19,COc1ccc2c(c1)Nc1ccc(Cl)cc1C2N.O=S(=O)(O)O (stereo not given),16%
20,Cc1nc(N)nc(N)c1CCCOc1ccc(Br)cc1,30%

row,SMILES,Inhibition
1,C=CCOc1ccc(CNC2CCN(Cc3ccccc3)CC2)cc1Br.O=C(O)C(=O)O,9%
2,O=C(NCC1CC1)C1CCN(C(c2ccccc2)c2nc3ccccc3s2)CC1 (stereo not given),0%
3,N#Cc1ccc(C(=O)Nc2cccc(-c3ccc(CN4CCCC4)cc3)c2)cc1.O=C(O)C(F)(F)F,13%
4,COc1ccc(Nc2cc(C)nc(Nc3ccc(NC(C)=O)cc3)n2)cc1,16%
5,Cc1ccccc1C1CCN(C2CCC(NC(=O)/C=C/c3ccc(C#N)cc3)CC2)CC1 (stereo not given),39%
6,Cl.N[C@@H](CCNCc1ccc(-c2cccnc2)cc1)Cc1ccc(F)c(F)c1,45%
7,Cn1c(NC(=O)CCCCCNC(=O)c2ccc(O)c(-c3ccc(Cl)c(Cl)c3)c2)nc2ccccc21,0%
8,CC(C)CN(C)c1ncnc2c1nc(-c1cncc(C#N)c1)n2CCNCc1ccccc1.O=C(O)C(F)(F)F,4%
9,CC(=O)c1ccc2cc(C(=O)NC3CCC(CCN4CCc5ccc(-c6noc(C)n6)cc5CC4)CC3)[nH]c2c1.Cl (stereo not given),28%
10,COC(=O)c1ccc2nc(-c3ccc(C(=O)NCc4ccc(Cl)c(Cl)c4)cc3)[nH]c2c1,1%
11,COCCNC(=O)C1CCN(C(c2ccc(Cl)cc2)c2ccc(Cl)cc2)CC1,3%
12,O=C(O)C(F)(F)F.c1ccc2[nH]c(-c3ccc(-c4ccc(CNC5CC5)cc4)s3)nc2c1,25%
13,N=C(N)NCCN(Cc1ccccc1)c1ccc(Cl)cc1,0%
14,Cc1ccc(O)cc1C[C@@H]1C(=O)CC[C@@]2(C)[C@H]1CC[C@]2(C)O,4%
15,COCCNCc1cccc(-c2ccc3c(Nc4ccc(Oc5ccccc5)cc4)ccnc3c2)c1,25%
16,COc1ccc(Nc2nccc(NCCNC(=O)Nc3ccccc3F)n2)cc1,4%
17,COc1ccc(CNc2ccnc3cc(OC)ccc23)cc1,7%
18,O=C(Nc1ccc(Cn2nc(Cl)c(N3CCCNCC3)cc2=O)cc1)Nc1ccc(-c2ccccc2)cc1.O=C(O)C(F)(F)F,89%
19,CC1CN(c2ncc(-c3ccc(CNC4Cc5ccccc5C4)cc3)cn2)CC(C)N1.O=CO (stereo not given),27%
20,CN1CCC(C(=O)Nc2cccc(-c3ccc(-c4nc5cc(F)ccc5[nH]4)cc3)c2)CC1,12%
